Screening data (PubChem)
FMDV antiviral – foot and mouth disease virus antiviral activity | Potency, µM (doses to about 57.9 µM), for the others: at the top dose activity change, negative = inhibition, hits mostly inhibitors | AID 1159524 | FMDV antiviral cell-based qHTS | hit rate 1.2% among 410,000; calls by dose curve; tested in HEK293T cells; also: read-out not given here; potency is read from the fitted curve at half-maximal effect; nearly all actives have a fitted effect of over 45% in size
MARV entry inh – inhibitors of Marburg virus binding or cell entry; Marburg virus pseudotyped entry inhibition, cell reporter; Potency, µM (series often up to 37.8 µM), inactives show at the top dose activity change, negative = inhibition, usual class: inhibitors; hit rate 1.8% among 300,000; AID 540276; calls by dose curve; tested in HEK293 cells; also: potency is read from the fitted curve at half-maximal effect
HCMV antiviral – inhibitors of human cytomegalovirus; HFF cells, HCMV-luciferase reporter, 72 h; hits give low values; activity change, negative = inhibition, % at 57.5 µM; hit rate 4.5% among 410,000; in the data active = activity change below about -60%; inconclusive = no clear call, values can overlap the other calls; inactive = above about -39%
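Luciferase read-out from HCMV-luciferase-infected HFFs (MOI 1 PFU/cell) 72 h post infection at 37C; compounds added after 16 h cell attachment; activity normalized between buffer-only basal and Salinomycin (10uM) inhibitor controls.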
Lassa entry inh – blocks Lassa virus binding to or entry into cells; Lassa virus pseudotype entry inhibition, cell reporter; Potency, µM (doses to about 37.9 µM), without a hit: top-dose activity change, negative = inhibition, usual class: inhibitors; hit rate 1.2% among 300,000; AID 540256; calls by dose curve; tested in HEK293 cells; also: potency is read from the fitted curve at half-maximal effect; nearly all actives have a fitted effect of over 50% in size
* = called active by the depositor; u = inconclusive; x = not tested or not shown; [ ] = another dose, or the depositor's remark. Hits are enriched below; roughly 6.2% of the tested compounds scored in any of these assays. % is scaled to controls: 0 for no effect and ±100 for the full control effect.

SMILES	FMDV antiviral	MARV entry inh	HCMV antiviral	Lassa entry inh
COc1ccccc1NC(=O)CCCCCN1C(=O)c2cccc([N+](=O)[O-])c2C1=O	-10%	x	1	x
C#CC(C)(C)NC(=O)c1sccc1Oc1ccc(F)cc1[N+](=O)[O-]	-22%	u	-34	-3%
CCc1ccc(C(=O)COC(=O)c2cc([N+](=O)[O-])ccc2N2CCOCC2)cc1	-4%	3.2µM*	-35	u
O=C(C1=C[C@@H](c2ccc(C(F)(F)F)cc2)C[C@@H](OCCCCO)O1)N1CCCCCCC1	-11%	x	0	x
COc1cccc(NC(=O)Cn2c(=O)c3cccn3c3ccc(F)cc32)c1	0%	x	-65*	-1%[46.1 µM]
CCOC(=O)/C=c1\s/c(=C\c2ccc3cc(OC)ccc3c2)c(=O)n1CC(=O)NCc1ccc2c(c1)OCO2	20%	-22%[46.1 µM]	-100*	3%
COc1ccc(OC)c(C2C(C(=O)Nc3cccnc3)=C(C)NC3=C2C(=O)CCC3)c1 (centres undefined)	12%	6%	-14	12%
COc1ccc(C(=O)N2CCN(c3ccc([N+](=O)[O-])c(NCCc4ccc(OC)c(OC)c4)c3)CC2)cc1	8.9µM*	u	-99*	4.5µM*
O=C(CCCc1ccccc1)Nc1ccnn1C1CCN(Cc2ccccc2)CC1	29%	x	0	x
CCn1c(/C=C2/C(=O)N(C)c3ccccc32)nc2ccccc2c1=O	u	-25%	55	u
CCN(c1ccccc1C)S(=O)(=O)c1cc2c3c(c1)CCN3C(=O)CC2	23%	6%	-7	11%
O=C(N[C@@H](Cc1ccc(O)cc1)C(=O)O)c1ccc(C(F)(F)F)cc1	-7%	x	u	x
Cc1cc(C)n2nc(/C(C#N)=C/c3ccccn3)c(C#N)c2n1	u	u	7	10µM*
Oc1ccccc1/C=N/NC(=S)NCCc1ccccc1	12%	u	-70*	1%[46.1 µM]
COc1ccc(C2c3ccc4ccccc4c3Oc3ncn(CCCO)c(=N)c32)cc1 (centres undefined)	-28%	u	38	11µM*
O=C(O)CNC(=O)C12CC3CC(CC(Cl)(C3)C1)C2	-9%	x	11	x
CN(C)S(=O)(=O)c1cccc(NC(=O)c2ccc(S(=O)(=O)N3CCCCC3)cc2)c1	-29%	u	-22	-3%
COc1ccccc1NS(=O)(=O)c1cccc(C(=O)NCc2ccccn2)c1	-1%	22%	-15	-1%
O=C(COc1ccccc1)NCc1ccc(-n2cccc2)cc1	1%	x	u	x
COCC(C)NS(=O)(=O)c1ccc(C)cc1 (centres undefined)	11%	18%	29	12%
Cn1cc(S(=O)(=O)N2CCc3ccccc32)cc1C(=O)NC(C)(C)C	u	x	-79*	x
CN(c1ccccc1)S(=O)(=O)c1ccc(NC(=O)CC(=O)c2ccccc2)cc1	40µM*	-43%	-33	-19%
CCNc1ccc(Br)cc(C(=O)/C=C/c2ccc(Cl)cc2Cl)c1=O	u	u	-103*	u
COc1ccc(Cn2ccc3nc(C)c(C(=O)NCc4ccc(F)cc4)cc3c2=O)cc1	-17%	x	-77*	u
Cc1nc2c(c(C)nn2-c2ccccc2)c(C)c1CCC(=O)NCc1ccccc1	-25%	-9%[46.1 µM]	-20	-1%[46.1 µM]
SMILES	FMDV antiviral	MARV entry inh	HCMV antiviral	Lassa entry inh
CNCc1ccc(OCc2ccccc2)c(OC)c1	18%	u	19	11%
C=CCOC(=O)C1=C(C)Nc2ncnn2C1c1cc(Br)ccc1F (centres undefined)	13µM*	u	-28	-26%
Cc1cccc(NC(=O)c2ccccc2C(=O)O)c1	31%	3%	0	12%
CC(=O)c1cccc(N(C(=O)CNC(=O)c2ccco2)C(C(=O)NC2CCCC2)c2ccco2)c1 (centres undefined)	25%	0%[46.1 µM]	-7	u
Cc1ccccc1-n1c(SCc2ccccn2)nc2n[nH]c(C)c2c1=N	0%	u	-13	u
CCC(=O)N1CCc2cc(Br)cc(S(=O)(=O)NCC3CCCO3)c21 (centres undefined)	80%	u	-12	14%
O=C(Nc1ccc(S(=O)(=O)Nc2ncccn2)cc1)c1ccc(Br)cc1	-2%	x	u	x
CCN(CC(=O)Nc1ccc(NC(C)=O)cc1)C(=O)CCCc1c[nH]c2ccccc12	-4%	x	-14	x
Cc1cc(NC(=O)CSc2ccccc2)no1	33%	u	-102*	16%
CN(Cc1cccc(Cl)c1Cl)C(=O)c1ccccc1SCC(=O)N1CCCC1	2%	u	-5	-23%
CCOc1ccc(-c2nn(-c3ccccc3)cc2/C=C2\SC(=S)N(C3CCS(=O)(=O)C3)C2=O)cc1 (centres undefined)	0%	-11%	-1	-9%
Cc1ccc(-c2cc(NC(=O)CCl)n(-c3ccccc3)n2)cc1	22µM*	-25%[46.1 µM]	-97*	-18%
O=C(Nc1nccs1)c1c(O)c2cccc3c2n(c1=O)CCC3	x	x	-95*	x
Cc1cccc(C(=O)Nc2ccccc2NC(=O)c2cccc(C)c2)c1	-22%	-5%[46.1 µM]	-61*	10%[46.1 µM]
